DAX1 inh-1: blocks DAX1 repression of SF-1 activated StAR promoter; HEK293T StAR-luciferase reporter, SF-1/DAX-1 repression relief; inhibition, % at 6.8 µM; 1.1% of 370,000 active; AID 652010;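 active = inhibition above the mean over all tested compounds plus 3 SD, cut at about 3.6% in these data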;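 also: 0% = DAX-1 cells with DMSO and 100% = cells lacking DAX-1 with DMSO; higher inhibition means more luminescence from relief of DAX-1 repression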
ssDAF12 agonist: S. stercoralis DAF-12 activation, primary screen. AID 652126. HEK293 ssDAF-12/GRIP1 lit1-tk-luc reporter, luminescence; % of 3 µM dafachronic acid response. 1% of 370,000 active. activation, % at 6.8 µM;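 active = activation above the mean over all tested compounds plus 3 SD, cut at about 0.9% in these data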;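 also: 0% = DMSO-only wells and 100% = 3 µM delta7-dafachronic acid wells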
DAX1 inh-2: inhibits human nuclear receptor DAX1; 0.99% of 340,000 active; inhibition, % at 6.75 µM; HEK293 Gal4-DAX1 luciferase reporter, luminescence; AID 504766; P51843;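 active = inhibition above the mean over all tested compounds plus 3 SD, cut at about 4.2% in these data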;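 also: 0% = DAX1-transfected cells with DMSO and 100% = empty-vector control cells with DMSO; inhibition shows as a rise in luminescence from relieved DAX1 repression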
Target sequence (P51843 207-470 limits assumed): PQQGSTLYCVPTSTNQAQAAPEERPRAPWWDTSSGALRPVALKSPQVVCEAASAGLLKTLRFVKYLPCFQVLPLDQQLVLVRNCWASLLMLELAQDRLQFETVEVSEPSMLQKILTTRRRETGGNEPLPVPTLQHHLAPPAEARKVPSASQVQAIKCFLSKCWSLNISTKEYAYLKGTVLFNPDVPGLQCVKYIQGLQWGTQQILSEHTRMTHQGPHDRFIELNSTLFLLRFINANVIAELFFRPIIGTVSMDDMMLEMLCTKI
hgDAF-12 ag: activates the H. glycines DAF-12 receptor ligand-binding domain | HEK293 GAL4-hgDAF12 UAS-luciferase reporter, agonist luminescence; normalized to butyrate control | activation, % at 6.8 µM | 1.8% of 370,000 active | AID 687014;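 active = activation above a cutoff set at the mean of all screened compounds plus 3 SD, cut at about 10% in these data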;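 also: 0% = DMSO wells and 100% = sodium butyrate wells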
hcDAF12 agonist: activates DAF-12 receptor from parasite H. contortus. 1.4% of 370,000 active. activation, % at 6.8 µM. AID 652067. HEK293 hcDAF-12 lit1-tk-luc reporter, luminescence; 0% DMSO, 100% Δ7-dafachronic acid;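 active = activation above the mean of all tested compounds plus 3 SD, cut at about 5.5% in these data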;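 also: 100% = response to 3 µM Δ7-dafachronic acid high control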
GAA850 FXN act: increases GAA850 frataxin promoter reporter activity; activation, % at 6 µM; 0.56% of 360,000 active; AID 540364; HEK293 lucGAA850 FXN promoter luciferase reporter, 24 h; percent of 10 µM SAHA response;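 active = activation above the average of all compounds screened plus 3 SD, cutoff fixed separately per campaign, cut at about 7.5% in these data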;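 also: 0% = DMSO wells and 100% = 10 µM SAHA wells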
DAX1 inh confirm: confirmation of human DAX1 (NR0B1) inhibitors; AID 652134; 87% of 2,400 active; HEK293T StAR-promoter luciferase reporter, SF-1/DAX-1 repression; inhibition, % at 6.8 µM; shares compounds with DAX1 inh-1;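 active = inhibition above the average of every tested compound plus 3 SD, cut at about 3.8% in these data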;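 also: 0% = DAX-1 cells with DMSO and 100% = no DAX-1 control cells with DMSO; active compounds raise luminescence by relieving repression of the StAR reporter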
SF1 AF2mut Luc: nonselective inhibitor or artifact in SF-1 mutant DAX1 counter-screen. shares compounds with DAX1 inh-1. HEK293 StAR-luciferase, SF-1 AF2 mutant, luminescence. inhibition, % at 6.8 µM. 78% of 2,400 active;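 active = inhibition above the mean of all tested compounds plus 3 SD, cut at about 3% in these data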;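 also: 0% = DAX-1 transfected cells with DMSO and 100% = cells without DAX-1 with DMSO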
LXR ag: LXR-beta agonism as hcDAF-12 counter-screen. shares compounds with hcDAF12 agonist. HEK293 Gal4-LXR tk-luc reporter, luminescence, 24 h; normalized: DMSO 0%, positive control 100%. activation, % at 6.8 µM. 3,400 tested, under 10 active. AID 743027;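 active = mean percent activation of the reporter above a cutoff set as the average over tested compounds plus their standard deviation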
hcDAF12 ag: confirmation of H. contortus DAF-12 agonists | HEK293 hcDAF-12 lit1-tk-luc reporter, luminescence; % of Δ7-dafachronic acid response | 61% of 3,400 active | activation, % at 6.8 µM | shares compounds with hcDAF12 agonist;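 active = mean activation across triplicate tests above the threshold derived from the earlier primary screen, cut at about 5.5% in these data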;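 also: 0% = DMSO only wells and 100% = 3 µM Δ7-dafachronic acid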
hgDAF12 ag: hgDAF-12 agonism, confirmation assay | shares compounds with hgDAF-12 ag | 80% of 3,300 active | HEK293 GAL4-hgDAF12 luciferase reporter, agonist mode; percent of butyrate response | activation, % at 6.8 µM;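 active = mean activation over triplicate wells above the hit cutoff derived from the earlier primary screen, cut at about 11% in these data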;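 also: 0% = DMSO low control and 100% = 2 mM sodium butyrate high control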
LXR ag 2: counter-screen for DAF-12 agonists: agonists of human LXR-beta; HEK293 Gal4-LXR luciferase reporter, 24 h; 3,300 tested, under 10 active; shares compounds with hgDAF-12 ag; activation, % at 6.8 µM; AID 743051;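 active = mean activation of the triplicate above a set limit carried over from the primary screen, none filed active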
* marks the source's active call; other numbers are inactive results; · = not tested or not shown. Shown are actives, neighbours in structure and some others; about 4.5% of the full set was active somewhere.

SMILES | DAX1 inh-1 | ssDAF12 agonist | DAX1 inh-2 | hgDAF-12 ag | hcDAF12 agonist | GAA850 FXN act | DAX1 inh confirm | SF1 AF2mut Luc | LXR ag | hcDAF12 ag | hgDAF12 ag | LXR ag 2
O=Nc1c2cc(-c3ccccc3)[nH]nc-2c2ccccc12 | 5.8* | 2.7* | 0 | 23* | 20* | 1 | 5.4* | 1 | 2 | 19* | 12* | 1
COc1ccc(C2=Nc3ccccc3N(C(=O)c3ccc4ncccc4c3)C2C(=O)NC(C)(C)C)cc1 (configuration not stated) | 5.5* | 1.3* | · | 23* | 11* | · | 11* | 5.8* | 1 | 12* | 15* | 1
Cc1ccsc1/C=C/c1ccc2ccccc2n1 | 5.0* | 3.0* | 1 | 16* | 23* | 6 | 7.3* | 2 | 2 | 22* | 15* | 2
Cc1cccc(C(=O)NNC(=O)c2cccc(C)c2)c1 | 0 | -1 | 0 | 1 | 0 | 3 | · | · | · | · | · | ·
COc1ccc(NCc2nc3ccccc3n2CCOc2ccccc2)cc1 | 2 | -2 | 1 | 5 | 0 | 5 | · | · | · | · | · | ·
Oc1cccc(-c2nc3ccccc3s2)c1 | 5.3* | 3.6* | -1 | 17* | 21* | 0 | 11* | 8.3* | 2 | 16* | 24* | 1
O=C(COC(=O)C1CCC1)c1c[nH]c2ccccc12 | 1 | 0 | 1 | 0 | 4 | 2 | · | · | · | · | · | ·
c1ccc(N=Nc2ccc(C3=NCCO3)cc2)cc1 | 11* | 1 | 3 | 18* | 7.9* | 3 | 19* | 9.0* | 1 | 5 | 16* | 1
O=C(NCCc1ccccc1)c1ccccc1NC(=O)C1CCCCC1C(=O)O (configuration not stated) | 4.9* | 0 | · | 18* | 9.3* | · | 5.4* | 4.3* | 1 | 3 | 14* | 1
CC(C)Nc1ncnc2c1cnn2-c1ccc(Cl)cc1 | 4.8* | 1 | -1 | 16* | 4 | 1 | 11* | 3 | · | · | 4 | 1
COC(=O)c1cc2c(c3c4cc(C)ccc4n(S(=O)(=O)c4cccc(C)c4)c13)C(=O)N(Cc1ccc(N(C)C)cc1)C2 | -1 | -1 | · | 4 | 0 | · | · | · | · | · | · | ·
NS(=O)(=O)c1ccc(CCNC(=O)c2ccc3c(c2)OCO3)cc1 | 0 | 0 | 0 | 2 | -1 | 0 | · | · | · | · | · | ·
CCC(NC(=O)Cn1c(-c2ccccc2)cc(C(C)=O)c1C)c1ccccc1 (configuration not stated) | 2 | -1 | · | 0 | 1 | · | · | · | · | · | · | ·
CCCCSc1ncnc2c1ncn2C1CCCCO1 (configuration not stated) | 5.4* | 0 | 5.9* | 17* | 2 | 4 | 11* | 6.0* | · | · | 16* | 1
Cc1csc(SCc2nnc(-c3ccccc3Br)o2)n1 | 6.5* | 1 | 2 | 16* | 5 | 4 | 14* | 8.2* | · | · | 17* | 1

Assay outcomes from PubChem.
